Assay outcomes as filed in PubChem.
In the library only some 12% were active in any assay of this set; here they are far more common.
HP1b chromo inh: HTS for Inhibitors of HP1-beta Chromodomain Interactions with Methylated Histone Tails | Chromobox protein homolog 1 (Homo sapiens), P83916 | AlphaScreen HP1-beta / biotin-H3K9me3 peptide binding | Potency, µM (top dose mostly 114 µM), usual class: inhibitors | 0.56% of 390,000 active; note: nearly all actives have a fitted effect of over 70% in size
Target sequence (P83916 whole entry, looked up): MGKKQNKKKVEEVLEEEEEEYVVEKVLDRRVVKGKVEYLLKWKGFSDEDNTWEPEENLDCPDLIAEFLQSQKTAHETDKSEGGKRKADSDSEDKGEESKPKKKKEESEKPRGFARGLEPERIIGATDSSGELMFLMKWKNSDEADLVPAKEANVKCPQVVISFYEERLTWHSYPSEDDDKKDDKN
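HP1-beta protein (50 nM final) preincubated 30 min at room temperature with biotinylated H3(1-18)K9me3 peptide (50 nM) in PBS pH 7.4, 0.01% Tween-20, then compound added for 30 min. AlphaScreen streptavidin donor/nickel chelate acceptor beads (10 ug/mL final), 30 min dark, luminescence read.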
PLK1 PBD block: qHTS for Inhibitors of PLK1-PDB (polo-like kinase 1 - polo-box domain): Primary Screen. Serine/threonine-protein kinase PLK1 (Homo sapiens), P53350. Potency, µM, most hits filed as inhibitors. 2.8% of 360,000 active. Plk1 PBD binding of FITC phosphopeptide, fluorescence polarization; note: series mostly up to about 57 µM; nearly all actives have a fitted effect of over 65% in size
BAZ2B inh: qHTS Assay for Inhibitors of BAZ2B | Bromodomain adjacent to zinc finger domain protein 2B (Homo sapiens), Q9UIF8 | AlphaScreen BAZ2B-H3K14Ac peptide displacement | Potency, µM (series often up to 114 µM), usual class: inhibitors | 4.4% of 360,000 active | AID 504333, 2011; note: nearly all actives have a fitted effect of over 60% in size
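AlphaScreen displacement: compounds (up to 110uM) incubated 30 min at room temperature with a preformed 50 nM BAZ2B/50 nM biotinylated H3K14Ac peptide complex in PBS pH 7.4 with Tween-20. Donor and acceptor beads at 10 ug/mL final added, 20 min light-protected before reading.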
G9a block: qHTS Assay for Inhibitors of Histone Lysine Methyltransferase G9a | Histone-lysine N-methyltransferase EHMT2 (Homo sapiens), Q96KQ7 | G9a H3K9 monomethylation, AlphaScreen, 2 h | Potency, µM (doses to about 102 µM), usual class: inhibitors | 8.8% of 350,000 active | AID 504332, 2011; note: nearly all actives have a fitted effect of over 75% in size
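G9a (20 nM) was preincubated 15 min with compound, then reacted 2 h at room temperature with 500 nM biotin-H3K9 peptide and 20 µM SAM. Monomethyl-H3K9 detected by AlphaScreen using anti-H3K9me1 antibody.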
JMJD2A Tudor: qHTS Assay for Inhibitors of JMJD2A-Tudor Domain; Potency, µM (top dose mostly 114 µM), most hits filed as inhibitors; AlphaScreen JMJD2A-Tudor / H3K4me3 peptide binding; Lysine-specific demethylase 4A (Homo sapiens), O75164; 4.4% of 390,000 active; AID 504339, 2011; note: nearly all actives have a fitted effect of over 50% in size
PI5P4Ka inh: qHTS for Inhibitors of phosphatidylinositol 5-phosphate 4-kinase (PI5P4K); Phosphatidylinositol 5-phosphate 4-kinase type-2 alpha (Homo sapiens), P48426; PI5P4Kalpha enzyme, ADP-Glo luminescence, 60 min; hits give low values; max response, %; 1.2% of 330,000 active; AID 652105, 2013; active = max response of -50% or lower; inconclusive = between -30% and -50%; inactive = -30% or higher; note: value at the top dose of about 77 µM
Target sequence (P48426 whole entry, looked up): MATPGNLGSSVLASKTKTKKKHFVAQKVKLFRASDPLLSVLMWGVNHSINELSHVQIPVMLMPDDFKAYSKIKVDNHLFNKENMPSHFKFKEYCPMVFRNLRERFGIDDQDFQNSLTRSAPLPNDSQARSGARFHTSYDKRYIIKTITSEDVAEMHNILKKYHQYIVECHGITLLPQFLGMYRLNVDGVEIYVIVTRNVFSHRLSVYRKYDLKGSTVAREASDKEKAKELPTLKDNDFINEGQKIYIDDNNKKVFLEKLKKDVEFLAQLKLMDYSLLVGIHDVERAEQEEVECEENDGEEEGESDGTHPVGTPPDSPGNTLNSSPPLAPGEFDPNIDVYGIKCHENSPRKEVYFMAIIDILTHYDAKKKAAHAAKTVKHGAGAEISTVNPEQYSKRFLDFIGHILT
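ADP-Glo luminescence end-point read after a 60 min room-temperature kinase reaction of PI5P4Kalpha plus substrate, initiated with ATP at 5 microM final. Buffer: 0.038 M HEPES pH 7.4, EGTA, 0.1% CHAPS, 5% DMSO.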
Numbers stand for hits; - = inactive; ? = inconclusive; . = no result given; [ ] = dose if it differs, or a comment. Unless noted, calls come from the whole dose curve; as a rule, active = well fitted curve in the direction sought with a large enough effect; inconclusive = small, poorly fitted or top-dose-only effect, or another doubt; inactive = no such curve, though single readings can be large; an effect the other way counts as inactive or inconclusive.

SMILES	HP1b chromo inh	PLK1 PBD block	BAZ2B inh	G9a block	JMJD2A Tudor	PI5P4Ka inh
CC1(c2ccc(OC(F)F)cc2)NC(=O)N(CC(=O)Nc2ccc(Cl)cc2F)C1=O (stereo not drawn)	-	-	-	-	-	-
Cc1ccc2cc(CN(Cc3ccc4c(c3)OCO4)Cc3nnnn3Cc3ccco3)c(=O)[nH]c2c1	-	-	?	?	-	-
CCOC(=O)C1CCCN(C(c2ccccn2)c2c(C)[nH]c3ccccc23)C1 (stereo not drawn)	-	-	-	1.4µM	-	-
C=CCc1cc(Cl)ccc1OCCOCCNCCOC	?	-	70.8µM	?	10µM	-
COc1ccc(CCC(=O)OCC(=O)c2c(N)n(CC(C)C)c(=O)n(C)c2=O)cc1	-	-	?	79µM	-	-
Cc1[nH]n(-c2ccccc2)c(=S)c1C=Nc1ccc([N+](=O)[O-])cc1	?	2.67µM	10µM	0.891µM	1.78µM	-79.2
COc1ccc([C@H]2C[C@H](n3cc(COC(=O)c4ccccc4)nn3)[C@@H](O)CN2Cc2cccs2)cc1	.	-	.	.	.	-
Cc1oc(-c2ccc(Cl)cc2)nc1CN1CCC(C(=O)NCCCN2CCCC(C)C2)CC1 (stereo not drawn)	-	-	-	-	-	-
COCCN1CC(CNC(=O)c2cc(COc3ccccc3SC)on2)CC1=O (stereo not drawn)	-	-	-	-	-	-
O=c1cc(NCCc2ccccc2)c2ccccc2o1	-	24µM	-	-	50µM	-
CCOC(=O)c1ccc(NC(=O)C2CCCN(c3ncnc4onc(-c5ccc(F)cc5)c34)C2)cc1 (stereo not drawn)	-	.	-	-	-	.
CC(=O)C1=C(O)C(=O)N(c2ccccn2)C1c1ccccc1[N+](=O)[O-] (stereo not drawn)	-	3.4µM	?	?	20µM	?
CNS(=O)(=O)c1cccc(C(=O)NCC(c2ccco2)N(C)C)c1 (stereo not drawn)	-	-	-	-	-	-
COc1ccc(O)c(N)c1	.	.	50µM	7.9µM	.	.
O=c1c2cc(F)ccc2[nH]c(=S)n1CCCN1CCOCC1	-	-	-	50µM	-	.
C=CCn1c(O)c(CN2CCCCC2)c(C)c(C#N)c1=O	-	-	-	50µM	-	-
Cc1ccccc1N1C(S)=C(C#N)C(=O)NC1c1ccco1 (stereo not drawn)	-	?	?	.	-	-53
CC1=NN(C(=O)CSCc2ccccc2)C(O)(c2ccc(Cl)cc2)C1 (stereo not drawn)	-	-	-	-	-	-
CC(C)NC(=O)c1ccc2sc([C@H]3C[C@H](O)[C@@H](CO)O3)nc2c1	.	-	.	.	.	-
Cc1ccc2c(Cl)cc(Cl)c(OCC(=O)N3CCCC3)c2n1	-	27µM	.	-	-	-
CCc1sc(N(C(=O)Cc2ccccc2)c2ccccc2)nc1-c1ccccc1	-	-	-	-[12.7 µM]	-	-
Cc1[nH]n(C(N)=S)c(=O)c1N=Nc1ccc([N+](=O)[O-])cc1Cl	?	-	28µM	25µM	?	-
Nc1ncnc2[nH]c(=S)[nH]c12	?	?	.	.	3.55µM	?
CCC(=O)Oc1oc(-c2ccccc2)nc1C=Nc1ccc(C)cc1	-	-	-	?	-	-
COc1ccc(C2C(C(C)=O)=C(O)C(=O)N2c2nccs2)c(OC)c1 (stereo not drawn)	-	-	?	39.8µM	-	-
SMILES	HP1b chromo inh	PLK1 PBD block	BAZ2B inh	G9a block	JMJD2A Tudor	PI5P4Ka inh
CCOC(=O)N1CCN(Cc2nc3cc(NC(=O)c4ccccc4Cl)ccc3n2C(C)C)CC1	-	.	-	-	-	.
COc1ccc(Nc2cc(C(=O)N3CCc4ccccc4C3)c3ccccc3n2)c(OC)c1	-	-	?	18µM	?	-
Cn1c(=O)c2cc(NC(=O)NCc3ccccc3)ccc2n1Cc1cccc(C(F)(F)F)c1	.	-	.	.	.	-
CCC(CC)C(C(=O)NCc1ccccc1)N1CCN(C(=O)C2CCCO2)CC1 (stereo not drawn)	.	-	.	.	.	-
Cc1ccccc1Cn1c(C)nc2ccc([N+](=O)[O-])cc2c1=O	-	-	?	-	-	-
CCC[C@@H](CN1CCC[C@H]1CN1C(N)=NC[C@@H]1Cc1ccccc1)N1C[C@@H](Cc2ccccc2)N(CCCC2CCCC2)C1=N	-	-	.	.	-	-
COC(=O)CCN1CCN(S(=O)(=O)c2ccc3c(c2)OCCO3)CC1	-	-	-	-[2.33 µM]	-	-
O=C(NC(=S)Nc1cccc2ncccc12)c1cccs1	-	-	-	50.1µM	-	-
Cc1cccc(C(=O)N2CCN(CCNC(=O)C(=O)Nc3ccc(F)cc3)CC2)c1	-	-	-	-	-	-
Cc1cccc(N(C(=O)CS(=O)CC(=O)Nc2ccc3c(c2)OCO3)C(C)C(=O)NC2CCCC2)c1C (stereo not drawn)	-	-	-	56µM	-	-
Nc1ccccc1NC1CCCCC1	?	-	32µM	50µM	56µM	-
